Source: ChEMBL document CHEMBL1961873, “Compounds: GSK PKIS; Assays: Nanosyn kinase panel” (2012)

How the values were obtained:
[1] = target: Protein kinase C gamma type (Homo sapiens) (UniProt P05129); settings: at 1 µM;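 further: each value is an averaged percent inhibition of the enzyme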
[2] = target: T1, Protein kinase C iota type (Homo sapiens) (UniProt P41743); settings: at 0.1 µM
T1 sequence (whole entry): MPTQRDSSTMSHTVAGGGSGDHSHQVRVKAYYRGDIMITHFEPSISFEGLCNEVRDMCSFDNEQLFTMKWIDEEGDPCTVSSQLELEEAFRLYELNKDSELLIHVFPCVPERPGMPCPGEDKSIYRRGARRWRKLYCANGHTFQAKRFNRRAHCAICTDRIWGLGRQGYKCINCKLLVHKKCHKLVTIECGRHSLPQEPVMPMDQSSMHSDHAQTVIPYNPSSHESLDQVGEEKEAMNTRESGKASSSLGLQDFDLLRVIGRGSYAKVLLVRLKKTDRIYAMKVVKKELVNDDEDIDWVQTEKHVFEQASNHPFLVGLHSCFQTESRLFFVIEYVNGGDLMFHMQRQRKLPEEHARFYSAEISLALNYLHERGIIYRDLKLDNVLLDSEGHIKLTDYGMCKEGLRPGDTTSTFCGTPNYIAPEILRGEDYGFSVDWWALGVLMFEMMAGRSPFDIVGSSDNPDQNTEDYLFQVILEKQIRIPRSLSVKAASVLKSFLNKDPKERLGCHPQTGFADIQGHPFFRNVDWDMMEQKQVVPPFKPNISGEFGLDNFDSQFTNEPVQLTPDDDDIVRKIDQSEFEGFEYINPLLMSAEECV

[3] = target: T1, Protein kinase C iota type (Homo sapiens); settings: at 1 µM
[4] = target: Protein kinase C theta type (Homo sapiens) (UniProt Q04759); settings: at 0.1 µM
[5] = target: Protein kinase C theta type (Homo sapiens) (UniProt Q04759); settings: at 1 µM
[6] = target: Protein kinase C beta type (Homo sapiens) (UniProt P05771); settings: at 0.1 µM
[7] = target: Protein kinase C beta type (Homo sapiens) (UniProt P05771); settings: at 1 µM
[8] = target: T2, Serine/threonine-protein kinase D1 (Homo sapiens) (UniProt Q15139); settings: at 0.1 µM
T2 sequence (whole entry): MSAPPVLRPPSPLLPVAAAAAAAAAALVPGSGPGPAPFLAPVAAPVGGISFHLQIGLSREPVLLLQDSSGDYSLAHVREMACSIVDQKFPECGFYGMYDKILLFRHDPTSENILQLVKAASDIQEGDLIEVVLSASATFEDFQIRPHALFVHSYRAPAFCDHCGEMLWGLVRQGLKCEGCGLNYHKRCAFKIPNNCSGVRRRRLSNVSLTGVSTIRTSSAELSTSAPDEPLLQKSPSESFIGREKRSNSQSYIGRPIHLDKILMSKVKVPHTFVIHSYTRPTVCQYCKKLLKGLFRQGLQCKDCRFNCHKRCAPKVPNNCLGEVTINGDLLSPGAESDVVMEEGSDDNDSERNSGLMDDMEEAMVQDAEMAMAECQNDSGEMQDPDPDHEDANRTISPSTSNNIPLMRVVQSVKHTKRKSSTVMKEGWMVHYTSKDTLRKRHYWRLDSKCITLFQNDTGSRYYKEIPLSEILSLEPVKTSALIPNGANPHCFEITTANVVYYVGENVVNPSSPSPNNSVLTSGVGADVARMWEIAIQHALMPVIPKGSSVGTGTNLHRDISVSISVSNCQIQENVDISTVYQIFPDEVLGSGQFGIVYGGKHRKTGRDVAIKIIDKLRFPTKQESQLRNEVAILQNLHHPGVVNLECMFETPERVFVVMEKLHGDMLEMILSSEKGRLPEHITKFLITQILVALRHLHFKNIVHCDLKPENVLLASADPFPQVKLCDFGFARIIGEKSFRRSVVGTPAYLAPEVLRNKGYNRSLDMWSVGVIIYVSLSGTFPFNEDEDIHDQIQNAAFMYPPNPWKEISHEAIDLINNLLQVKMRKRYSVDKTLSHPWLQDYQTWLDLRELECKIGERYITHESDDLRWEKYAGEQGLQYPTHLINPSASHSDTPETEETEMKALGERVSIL

[9] = target: T2, Serine/threonine-protein kinase D1 (Homo sapiens); settings: at 1 µM
[10] = target: T3, Serine/threonine-protein kinase D2 (Homo sapiens) (UniProt Q9BZL6); settings: at 0.1 µM
T3 sequence (whole entry): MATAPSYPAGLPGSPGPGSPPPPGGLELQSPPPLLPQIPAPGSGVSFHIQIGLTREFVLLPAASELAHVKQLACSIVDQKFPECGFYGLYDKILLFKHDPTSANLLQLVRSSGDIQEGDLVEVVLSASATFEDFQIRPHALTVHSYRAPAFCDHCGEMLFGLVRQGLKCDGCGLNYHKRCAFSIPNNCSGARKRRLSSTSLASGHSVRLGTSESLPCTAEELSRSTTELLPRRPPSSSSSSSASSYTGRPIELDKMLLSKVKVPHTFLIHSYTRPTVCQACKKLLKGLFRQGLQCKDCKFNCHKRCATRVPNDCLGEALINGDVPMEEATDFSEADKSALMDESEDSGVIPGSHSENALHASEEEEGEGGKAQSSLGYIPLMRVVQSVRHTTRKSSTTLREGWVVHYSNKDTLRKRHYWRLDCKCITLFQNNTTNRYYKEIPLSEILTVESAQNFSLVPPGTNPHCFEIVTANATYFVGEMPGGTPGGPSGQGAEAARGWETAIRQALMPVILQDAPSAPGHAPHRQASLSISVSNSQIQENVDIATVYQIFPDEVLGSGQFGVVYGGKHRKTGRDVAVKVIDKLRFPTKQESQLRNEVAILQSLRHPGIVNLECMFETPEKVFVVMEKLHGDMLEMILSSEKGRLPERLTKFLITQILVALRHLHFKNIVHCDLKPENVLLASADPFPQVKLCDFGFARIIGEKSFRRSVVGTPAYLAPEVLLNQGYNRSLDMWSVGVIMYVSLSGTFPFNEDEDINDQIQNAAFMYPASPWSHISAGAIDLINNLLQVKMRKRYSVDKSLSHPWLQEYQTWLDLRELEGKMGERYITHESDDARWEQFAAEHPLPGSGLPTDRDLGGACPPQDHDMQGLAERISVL

[11] = target: T3, Serine/threonine-protein kinase D2 (Homo sapiens); settings: at 1 µM
[12] = target: T4, Serine/threonine-protein kinase D3 (Homo sapiens) (UniProt O94806); settings: at 0.1 µM
T4 sequence (whole entry): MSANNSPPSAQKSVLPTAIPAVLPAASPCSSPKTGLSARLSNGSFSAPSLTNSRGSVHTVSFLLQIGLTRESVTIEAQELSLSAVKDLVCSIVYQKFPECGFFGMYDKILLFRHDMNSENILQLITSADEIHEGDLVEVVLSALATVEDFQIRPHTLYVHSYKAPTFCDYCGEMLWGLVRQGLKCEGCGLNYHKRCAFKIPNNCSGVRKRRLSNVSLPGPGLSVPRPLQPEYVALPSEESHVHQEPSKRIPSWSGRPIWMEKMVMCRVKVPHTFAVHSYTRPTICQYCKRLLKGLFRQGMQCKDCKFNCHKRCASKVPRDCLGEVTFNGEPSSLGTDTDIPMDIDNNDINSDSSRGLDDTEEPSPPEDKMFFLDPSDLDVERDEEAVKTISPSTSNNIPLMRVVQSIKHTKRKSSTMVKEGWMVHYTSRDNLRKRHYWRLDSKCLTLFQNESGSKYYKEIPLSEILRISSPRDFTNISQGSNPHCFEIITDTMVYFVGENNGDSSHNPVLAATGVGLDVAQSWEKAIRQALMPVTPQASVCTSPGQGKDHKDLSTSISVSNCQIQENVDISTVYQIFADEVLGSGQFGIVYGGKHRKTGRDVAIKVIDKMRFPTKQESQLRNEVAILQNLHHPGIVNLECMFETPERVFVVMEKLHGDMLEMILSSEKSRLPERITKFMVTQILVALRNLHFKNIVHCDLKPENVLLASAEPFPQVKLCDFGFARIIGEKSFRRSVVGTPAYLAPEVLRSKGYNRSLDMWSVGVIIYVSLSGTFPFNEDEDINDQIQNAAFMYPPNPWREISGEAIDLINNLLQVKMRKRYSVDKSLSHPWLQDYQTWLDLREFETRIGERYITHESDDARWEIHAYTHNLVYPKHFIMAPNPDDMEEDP

[13] = target: T4, Serine/threonine-protein kinase D3 (Homo sapiens); settings: at 1 µM
[14] = target: T5, cGMP-dependent protein kinase 1 (Homo sapiens) (UniProt Q13976); settings: at 0.1 µM
T5 sequence (whole entry): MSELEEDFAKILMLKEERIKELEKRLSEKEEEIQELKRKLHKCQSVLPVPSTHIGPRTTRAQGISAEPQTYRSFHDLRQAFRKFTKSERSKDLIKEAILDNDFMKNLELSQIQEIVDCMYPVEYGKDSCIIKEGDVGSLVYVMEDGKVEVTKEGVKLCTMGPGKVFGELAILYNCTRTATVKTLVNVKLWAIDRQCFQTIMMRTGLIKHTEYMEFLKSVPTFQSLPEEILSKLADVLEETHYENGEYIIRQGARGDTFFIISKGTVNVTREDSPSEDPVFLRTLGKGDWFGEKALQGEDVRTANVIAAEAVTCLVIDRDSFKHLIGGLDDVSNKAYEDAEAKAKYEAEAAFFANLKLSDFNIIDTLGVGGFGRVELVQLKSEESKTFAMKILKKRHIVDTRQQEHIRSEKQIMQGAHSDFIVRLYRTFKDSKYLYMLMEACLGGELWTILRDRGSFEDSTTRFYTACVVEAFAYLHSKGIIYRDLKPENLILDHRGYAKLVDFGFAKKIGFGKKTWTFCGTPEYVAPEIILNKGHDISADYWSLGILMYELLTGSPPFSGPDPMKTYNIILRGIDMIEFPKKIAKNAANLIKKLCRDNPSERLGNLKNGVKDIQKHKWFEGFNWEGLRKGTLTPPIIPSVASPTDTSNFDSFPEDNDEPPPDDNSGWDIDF

[15] = target: T5, cGMP-dependent protein kinase 1 (Homo sapiens); settings: at 1 µM
[16] = target: T6, cGMP-dependent protein kinase 2 (Homo sapiens) (UniProt Q13237); settings: at 0.1 µM
T6 sequence (whole entry): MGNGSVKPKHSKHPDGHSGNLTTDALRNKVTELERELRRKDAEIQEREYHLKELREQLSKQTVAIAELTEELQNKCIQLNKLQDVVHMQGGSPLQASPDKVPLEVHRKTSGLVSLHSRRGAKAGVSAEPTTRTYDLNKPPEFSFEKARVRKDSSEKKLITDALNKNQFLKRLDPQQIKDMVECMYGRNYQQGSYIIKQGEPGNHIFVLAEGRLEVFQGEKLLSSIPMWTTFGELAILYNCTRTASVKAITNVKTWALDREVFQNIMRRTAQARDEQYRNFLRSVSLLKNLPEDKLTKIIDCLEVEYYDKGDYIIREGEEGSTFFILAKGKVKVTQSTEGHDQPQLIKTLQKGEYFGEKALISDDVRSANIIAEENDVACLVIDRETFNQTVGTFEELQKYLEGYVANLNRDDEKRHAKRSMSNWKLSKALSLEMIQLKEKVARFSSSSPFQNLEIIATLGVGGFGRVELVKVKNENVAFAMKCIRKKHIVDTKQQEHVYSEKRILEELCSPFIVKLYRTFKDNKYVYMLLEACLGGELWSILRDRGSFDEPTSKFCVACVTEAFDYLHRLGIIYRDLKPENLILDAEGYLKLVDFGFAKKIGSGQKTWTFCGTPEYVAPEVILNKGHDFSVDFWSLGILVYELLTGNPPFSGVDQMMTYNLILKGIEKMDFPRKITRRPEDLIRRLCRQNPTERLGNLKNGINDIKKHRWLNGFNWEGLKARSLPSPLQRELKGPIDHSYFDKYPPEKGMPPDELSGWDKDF

[17] = target: T6, cGMP-dependent protein kinase 2 (Homo sapiens); settings: at 1 µM
[18] = target: T7, cAMP-dependent protein kinase catalytic subunit PRKX (Homo sapiens) (UniProt P51817); settings: at 0.1 µM
T7 sequence (whole entry): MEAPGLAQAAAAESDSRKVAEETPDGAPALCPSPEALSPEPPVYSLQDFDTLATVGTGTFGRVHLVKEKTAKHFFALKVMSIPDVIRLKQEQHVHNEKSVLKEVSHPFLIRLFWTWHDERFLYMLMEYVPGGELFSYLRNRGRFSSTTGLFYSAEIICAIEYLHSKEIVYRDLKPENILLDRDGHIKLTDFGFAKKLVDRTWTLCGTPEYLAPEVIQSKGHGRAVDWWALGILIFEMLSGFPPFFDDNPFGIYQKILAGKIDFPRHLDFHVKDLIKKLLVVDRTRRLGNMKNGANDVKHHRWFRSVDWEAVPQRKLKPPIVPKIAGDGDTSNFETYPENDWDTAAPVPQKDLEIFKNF

[19] = target: T7, cAMP-dependent protein kinase catalytic subunit PRKX (Homo sapiens); settings: at 1 µM
[20] = target: Rho-associated protein kinase 1 (Homo sapiens) (UniProt Q13464); settings: at 0.1 µM;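 further: values are mean percent inhibition of ROCK1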
Chain of Rho-associated protein kinase 1 (Homo sapiens) (Q13464 2-1354 limits assumed): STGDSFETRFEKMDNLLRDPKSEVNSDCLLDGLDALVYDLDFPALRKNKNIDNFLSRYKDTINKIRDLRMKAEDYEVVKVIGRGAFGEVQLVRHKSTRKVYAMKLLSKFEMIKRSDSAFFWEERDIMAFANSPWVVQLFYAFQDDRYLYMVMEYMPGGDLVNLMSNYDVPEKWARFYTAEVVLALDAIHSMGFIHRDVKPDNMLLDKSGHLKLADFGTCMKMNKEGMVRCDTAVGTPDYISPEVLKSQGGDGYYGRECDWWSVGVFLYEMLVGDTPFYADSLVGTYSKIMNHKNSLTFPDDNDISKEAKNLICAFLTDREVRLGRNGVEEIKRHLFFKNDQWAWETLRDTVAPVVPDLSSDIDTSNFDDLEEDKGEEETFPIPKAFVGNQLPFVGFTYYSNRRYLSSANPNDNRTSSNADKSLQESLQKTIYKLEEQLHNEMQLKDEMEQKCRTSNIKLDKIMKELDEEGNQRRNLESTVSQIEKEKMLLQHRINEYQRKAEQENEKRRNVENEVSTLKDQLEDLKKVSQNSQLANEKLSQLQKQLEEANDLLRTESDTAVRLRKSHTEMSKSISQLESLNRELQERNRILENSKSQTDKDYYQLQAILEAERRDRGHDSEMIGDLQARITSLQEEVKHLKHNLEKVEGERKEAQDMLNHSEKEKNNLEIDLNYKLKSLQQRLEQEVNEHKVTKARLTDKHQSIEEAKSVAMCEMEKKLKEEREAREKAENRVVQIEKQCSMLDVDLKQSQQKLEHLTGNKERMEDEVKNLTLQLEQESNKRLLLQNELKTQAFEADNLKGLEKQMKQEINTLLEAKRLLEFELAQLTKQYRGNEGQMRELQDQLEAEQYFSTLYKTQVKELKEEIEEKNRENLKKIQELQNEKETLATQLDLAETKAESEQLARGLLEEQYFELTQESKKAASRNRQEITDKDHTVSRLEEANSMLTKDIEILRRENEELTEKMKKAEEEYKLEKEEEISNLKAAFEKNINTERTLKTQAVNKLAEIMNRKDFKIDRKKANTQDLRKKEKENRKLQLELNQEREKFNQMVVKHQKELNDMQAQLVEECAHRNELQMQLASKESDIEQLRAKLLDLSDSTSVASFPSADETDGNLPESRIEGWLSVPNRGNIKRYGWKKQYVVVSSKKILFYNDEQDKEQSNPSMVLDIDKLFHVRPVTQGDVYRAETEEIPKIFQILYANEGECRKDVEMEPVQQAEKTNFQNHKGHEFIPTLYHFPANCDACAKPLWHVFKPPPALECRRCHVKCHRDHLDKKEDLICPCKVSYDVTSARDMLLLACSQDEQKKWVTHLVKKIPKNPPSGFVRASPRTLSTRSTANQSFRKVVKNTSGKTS

Chain of Protein kinase C theta type (Homo sapiens) (Q04759 whole entry, looked up): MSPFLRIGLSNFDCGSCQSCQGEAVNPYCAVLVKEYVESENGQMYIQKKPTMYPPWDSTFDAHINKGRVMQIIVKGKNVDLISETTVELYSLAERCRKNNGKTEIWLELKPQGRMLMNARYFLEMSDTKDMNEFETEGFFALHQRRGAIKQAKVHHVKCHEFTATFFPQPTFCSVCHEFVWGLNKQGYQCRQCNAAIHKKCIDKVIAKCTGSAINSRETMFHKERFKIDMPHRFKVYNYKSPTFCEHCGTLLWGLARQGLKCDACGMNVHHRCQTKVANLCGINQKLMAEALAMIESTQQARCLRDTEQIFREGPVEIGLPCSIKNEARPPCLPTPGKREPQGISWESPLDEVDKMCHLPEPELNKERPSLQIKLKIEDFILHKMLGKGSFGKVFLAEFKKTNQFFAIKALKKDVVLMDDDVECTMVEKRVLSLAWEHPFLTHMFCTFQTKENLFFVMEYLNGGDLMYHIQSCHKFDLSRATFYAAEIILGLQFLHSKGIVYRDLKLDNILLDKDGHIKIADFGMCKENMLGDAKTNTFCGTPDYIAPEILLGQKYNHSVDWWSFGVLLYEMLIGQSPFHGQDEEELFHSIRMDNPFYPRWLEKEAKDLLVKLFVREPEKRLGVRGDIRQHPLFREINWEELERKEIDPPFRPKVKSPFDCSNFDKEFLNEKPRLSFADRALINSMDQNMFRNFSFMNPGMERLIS
Chain of Protein kinase C beta type (Homo sapiens) (P05771 2-671 limits assumed): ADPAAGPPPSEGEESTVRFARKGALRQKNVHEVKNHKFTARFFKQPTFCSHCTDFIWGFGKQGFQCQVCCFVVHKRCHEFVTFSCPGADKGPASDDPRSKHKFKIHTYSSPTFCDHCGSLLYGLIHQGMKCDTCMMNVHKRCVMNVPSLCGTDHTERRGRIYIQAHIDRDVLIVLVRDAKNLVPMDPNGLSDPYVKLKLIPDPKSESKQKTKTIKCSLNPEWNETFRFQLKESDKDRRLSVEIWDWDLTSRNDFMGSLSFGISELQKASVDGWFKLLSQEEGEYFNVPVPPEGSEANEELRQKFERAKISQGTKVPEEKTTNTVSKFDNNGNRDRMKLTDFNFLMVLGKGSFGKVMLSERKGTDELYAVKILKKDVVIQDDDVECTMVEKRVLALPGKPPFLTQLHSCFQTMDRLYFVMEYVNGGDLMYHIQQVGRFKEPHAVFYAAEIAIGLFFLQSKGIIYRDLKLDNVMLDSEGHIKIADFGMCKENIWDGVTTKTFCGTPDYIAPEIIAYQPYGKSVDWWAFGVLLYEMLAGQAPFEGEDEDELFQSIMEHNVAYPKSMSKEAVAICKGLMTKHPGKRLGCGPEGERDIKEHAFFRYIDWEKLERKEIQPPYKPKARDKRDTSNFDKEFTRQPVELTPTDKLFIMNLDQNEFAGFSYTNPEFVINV

Structure (SMILES)	inhibition [1]	inhibition [2]	inhibition [3]	inhibition [4]	inhibition [5]	inhibition [6]	inhibition [7]	inhibition [8]	inhibition [9]	inhibition [10]	inhibition [11]	inhibition [12]	inhibition [13]	inhibition [14]	inhibition [15]	inhibition [16]	inhibition [17]	inhibition [18]	inhibition [19]	inhibition [20]
c1ccc(Nc2ncc(-c3ccccc3)o2)cc1	4.48%	1.64%	0.9%	1.93%	2.27%	1.46%	2.63%	4.37%	7.71%	4.47%	8.41%	4.57%	8.93%	5.37%	6.06%	3.62%	5.4%	2.38%	3.33%	1.88%
COc1cc2ncn(-c3cc(OCc4ccccc4S(C)(=O)=O)c(C#N)s3)c2cc1OC	6.46%	2.06%	3.79%	2.44%	3.61%	1.55%	4.05%	2.92%	5.45%	3.97%	4.79%	4.75%	5.43%	4.3%	5.27%	3.46%	5.2%	1.34%	2.89%	3.62%
